Experimental data taken from ChEMBL document CHEMBL1961873, “Compounds: GSK PKIS; Assays: Nanosyn kinase panel” (2012).

These compounds were tested against Proto-oncogene tyrosine-protein kinase Src (Homo sapiens) (UniProt P12931). Conditions: at 1 µM.
Chain of Proto-oncogene tyrosine-protein kinase Src (Homo sapiens) (P12931 2-536 limits assumed): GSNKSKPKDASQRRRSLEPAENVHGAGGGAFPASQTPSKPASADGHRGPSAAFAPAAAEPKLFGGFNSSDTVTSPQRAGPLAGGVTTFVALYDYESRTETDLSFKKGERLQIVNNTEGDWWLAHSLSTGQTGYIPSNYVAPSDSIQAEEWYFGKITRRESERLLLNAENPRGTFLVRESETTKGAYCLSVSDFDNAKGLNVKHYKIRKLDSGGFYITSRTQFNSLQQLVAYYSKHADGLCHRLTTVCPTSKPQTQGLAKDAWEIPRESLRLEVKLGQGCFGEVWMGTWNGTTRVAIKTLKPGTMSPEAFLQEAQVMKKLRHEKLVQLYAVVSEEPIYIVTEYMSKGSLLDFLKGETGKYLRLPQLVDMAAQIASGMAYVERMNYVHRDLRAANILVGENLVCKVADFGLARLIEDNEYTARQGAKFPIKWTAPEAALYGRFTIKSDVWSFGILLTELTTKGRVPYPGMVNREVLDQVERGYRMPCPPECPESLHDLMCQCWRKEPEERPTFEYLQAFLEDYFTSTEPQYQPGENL

**Q.** `[O-][S+]1CCN(Cc2ccc(-c3ccc4ncnc(Nc5ccc(OCc6ccccc6)c(Cl)c5)c4c3)o2)CC1` was tested. Which inhibition did it give?
**A.** The inhibition was 6.34%.

**Q.** With `C[C@@H](Oc1cc(-n2cnc3ccc(OC[C@@H](O)CO)cc32)sc1C(N)=O)c1ccccc1Cl` as the compound, how does the inhibition read?
**A.** Its inhibition is 5.14%.

**Q.** How did the inhibition turn out when `OCc1ccc(-c2nc(-c3ccccn3)c(-c3ccc4c(c3)OCO4)[nH]2)cc1` was run?
**A.** The inhibition was 10.6%.

**Q.** For `NS(=O)(=O)c1ccc(Nc2cc(-c3cccc(O)c3)n[nH]2)cc1`, which inhibition is on record?
**A.** Its inhibition is 11.9%.

**Q.** With `Nc1ccc(C#Cc2cncnc2Nc2ccc(OCc3cccc(F)c3)c(Cl)c2)cc1` as the compound, how does the inhibition read?
**A.** Its inhibition is 3.71%.

**Q.** For `Cc1ccc(Nc2ccnc(Nc3cccc(C(N)=O)c3)n2)cc1O`, which inhibition is on record?
**A.** Its inhibition is 90.7%.

**Q.** How did the inhibition turn out when `CCCN1CCCC(c2ccc(Nc3nc(Nc4cc(F)ccc4C(N)=O)c4cc[nH]c4n3)c(OC)c2)C1` (stereo unspecified) was run?
**A.** Its inhibition is 14.6%.

**Q.** How did the inhibition turn out when `N#Cc1cccc(Nc2nccc(-c3cnn4ncccc34)n2)c1` was run?
**A.** The inhibition was 66%.

**Q.** Which inhibition does the source give for `COc1cc(Nc2nccc(-c3cnn4ncccc34)n2)cc(OC)c1` here?
**A.** Its inhibition is 63.9%.

**Q.** Which inhibition does the source give for `CS(=O)(=O)CCNCc1nc(-c2ccc3ncnc(Nc4ccc(OCc5cccc(C(F)(F)F)c5)cc4)c3c2)cs1` here?
**A.** Its inhibition is 7.64%.

**Q.** How did the inhibition turn out when `Cc1ccc(O)cc1Nc1ccnc2ccc(S(C)(=O)=O)cc12` was run?
**A.** Its inhibition is 95.1%.

**Q.** `Cc1nc(-c2ccccc2)n2nc(NCCCN3CCOCC3)ncc12` was tested. Which inhibition did it give?
**A.** Its inhibition is 6.81%.

**Q.** With `COc1cccc(-n2ncc3c(N/N=C/c4ccc(S(C)(=O)=O)cc4)ncnc32)c1` as the compound, how does the inhibition read?
**A.** The inhibition was 77.4%.

**Q.** Which inhibition does the source give for `NC(=O)c1sc(-n2cnc3ccccc32)cc1OCc1ccccc1Br` here?
**A.** Its inhibition is 12.9%.

**Q.** Which inhibition does the source give for `CS(=O)(=O)Nc1cccc(-c2ccc3c(NC(=O)C4CC4)n[nH]c3c2)c1` here?
**A.** Its inhibition is 4.09%.

**Q.** With `COc1cccc(-n2ncc3c(N/N=C/c4ccc(C)cc4)ncnc32)c1` as the compound, how does the inhibition read?
**A.** Its inhibition is 32.9%.

**Q.** How did the inhibition turn out when `NS(=O)(=O)c1cccc(Nc2cc(-c3ccc(F)cc3)n[nH]2)c1` was run?
**A.** Its inhibition is 10.4%.

**Q.** Which inhibition does the source give for `COC(=O)c1ccc2c(c1)C(=Cc1cc(Br)c(O)c(Br)c1)C(=O)N2` here?
**A.** Its inhibition is 19.6%.

**Q.** How did the inhibition turn out when `CCS(=O)(=O)c1ccc(OC)c(Nc2nccc(N(C)c3ccc4c(C)n[nH]c4c3)n2)c1` was run?
**A.** The inhibition was 81.2%.

**Q.** For `O=S(=O)(CCOCc1ccc(-c2ccc3ncnc(Nc4ccc(OCc5cccc(F)c5)c(Cl)c4)c3c2)o1)c1ccccc1`, which inhibition is on record?
**A.** The inhibition was 0.4%.

**Q.** How did the inhibition turn out when `Cc1cc(-c2ccccn2)cc(C)c1/C=C/c1cncc(-c2nn[nH]n2)c1` was run?
**A.** The inhibition was 15.4%.

**Q.** For `CN(C)C(=O)O[C@@H]1CN[C@@H](C#Cc2cc3ncnc(Nc4ccc(OCc5cccc(F)c5)c(Cl)c4)c3s2)C1`, which inhibition is on record?
**A.** Its inhibition is 3.62%.

**Q.** `Oc1cccc(-c2nc(-c3ccccc3)[nH]c2-c2ccncc2)c1` was tested. Which inhibition did it give?
**A.** The inhibition was 63.2%.

**Q.** `CN1CCN(C(=O)c2ccc(NC(=O)Nc3ccc(N(C)c4ccnc(Nc5ccc(CS(C)(=O)=O)cc5)n4)cc3)cc2)CC1` was tested. Which inhibition did it give?
**A.** Its inhibition is 42.2%.

**Q.** For `COc1cc(/C=N/Nc2ncnc3c2cnn3C(C)C)ccc1O`, which inhibition is on record?
**A.** The inhibition was 72.7%.

**Q.** With `FC(F)(F)c1ccc(-c2nn3ncccc3c2-c2ccnc(Nc3ccc4c(c3)OCCO4)n2)cc1` as the compound, how does the inhibition read?
**A.** Its inhibition is 15.8%.

**Q.** With `Nc1nccc(-c2c(-c3ccc(F)cc3)ncn2CCCN2CCOCC2)n1` as the compound, how does the inhibition read?
**A.** Its inhibition is 8.77%.

**Q.** Which inhibition does the source give for `Cc1ccc(C(=O)NC2CC2)cc1-c1ccc2[nH]ncc2c1` here?
**A.** The inhibition was -7.08%.

**Q.** Which inhibition does the source give for `COc1cc2ncn(-c3cc(OCc4ccccc4S(C)(=O)=O)c(C#N)s3)c2cc1OC` here?
**A.** The inhibition was 50.1%.

**Q.** `COc1ccc2ncnc(Nc3ccc(OCc4ccccc4)cc3)c2c1` was tested. Which inhibition did it give?
**A.** Its inhibition is 8.82%.

**Q.** `COC(=O)Nc1nc2cc(Oc3ccc(NC(=O)Nc4cccc(Br)c4)cc3)ccc2[nH]1` was tested. Which inhibition did it give?
**A.** Its inhibition is 6.9%.

**Q.** `Cc1ccc2c(-c3ccnc(Nc4cccc(C(F)(F)F)c4)n3)c(-c3ccccc3)nn2n1` was tested. Which inhibition did it give?
**A.** The inhibition was 72.9%.

**Q.** With `COc1cc2ncnc(Nc3ccc(C)c(O)c3)c2cc1OC` as the compound, how does the inhibition read?
**A.** Its inhibition is 70.5%.

The compounds below were run against Tyrosine-protein kinase Srms (Homo sapiens) (UniProt Q9H3Y6). Conditions: at 0.1 µM.
Chain of Tyrosine-protein kinase Srms (Homo sapiens) (Q9H3Y6 whole entry): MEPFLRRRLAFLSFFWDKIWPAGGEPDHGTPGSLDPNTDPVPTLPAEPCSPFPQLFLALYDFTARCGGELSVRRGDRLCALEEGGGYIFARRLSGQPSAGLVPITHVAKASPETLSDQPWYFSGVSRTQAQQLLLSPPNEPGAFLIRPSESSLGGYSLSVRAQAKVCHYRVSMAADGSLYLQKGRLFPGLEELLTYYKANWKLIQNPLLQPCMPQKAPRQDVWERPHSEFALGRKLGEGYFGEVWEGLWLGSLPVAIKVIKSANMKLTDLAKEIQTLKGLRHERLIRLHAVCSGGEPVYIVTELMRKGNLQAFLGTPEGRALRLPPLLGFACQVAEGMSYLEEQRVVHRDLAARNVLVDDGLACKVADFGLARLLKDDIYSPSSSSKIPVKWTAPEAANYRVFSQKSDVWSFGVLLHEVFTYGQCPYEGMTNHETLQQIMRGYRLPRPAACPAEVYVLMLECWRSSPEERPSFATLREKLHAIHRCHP

**Q.** How did the inhibition turn out when `[O-][S+]1CCN(Cc2ccc(-c3ccc4ncnc(Nc5ccc(OCc6ccccc6)c(Cl)c5)c4c3)o2)CC1` was run?
**A.** Its inhibition is -2.27%.

**Q.** With `C[C@@H](Oc1cc(-n2cnc3ccc(OC[C@@H](O)CO)cc32)sc1C(N)=O)c1ccccc1Cl` as the compound, how does the inhibition read?
**A.** Its inhibition is 0.51%.

**Q.** How did the inhibition turn out when `OCc1ccc(-c2nc(-c3ccccn3)c(-c3ccc4c(c3)OCO4)[nH]2)cc1` was run?
**A.** Its inhibition is 0.43%.

**Q.** `NS(=O)(=O)c1ccc(Nc2cc(-c3cccc(O)c3)n[nH]2)cc1` was tested. Which inhibition did it give?
**A.** Its inhibition is -2.79%.

**Q.** How did the inhibition turn out when `Nc1ccc(C#Cc2cncnc2Nc2ccc(OCc3cccc(F)c3)c(Cl)c2)cc1` was run?
**A.** The inhibition was -2.09%.

**Q.** For `Cc1ccc(Nc2ccnc(Nc3cccc(C(N)=O)c3)n2)cc1O`, which inhibition is on record?
**A.** The inhibition was 10.8%.

**Q.** How did the inhibition turn out when `CCCN1CCCC(c2ccc(Nc3nc(Nc4cc(F)ccc4C(N)=O)c4cc[nH]c4n3)c(OC)c2)C1` (stereo unspecified) was run?
**A.** The inhibition was 1.99%.

**Q.** For `N#Cc1cccc(Nc2nccc(-c3cnn4ncccc34)n2)c1`, which inhibition is on record?
**A.** The inhibition was 1.1%.

**Q.** With `COc1cc(Nc2nccc(-c3cnn4ncccc34)n2)cc(OC)c1` as the compound, how does the inhibition read?
**A.** Its inhibition is 0.34%.

**Q.** For `CS(=O)(=O)CCNCc1nc(-c2ccc3ncnc(Nc4ccc(OCc5cccc(C(F)(F)F)c5)cc4)c3c2)cs1`, which inhibition is on record?
**A.** Its inhibition is -0.76%.

**Q.** With `Cc1ccc(O)cc1Nc1ccnc2ccc(S(C)(=O)=O)cc12` as the compound, how does the inhibition read?
**A.** Its inhibition is 27.4%.

**Q.** `Cc1nc(-c2ccccc2)n2nc(NCCCN3CCOCC3)ncc12` was tested. Which inhibition did it give?
**A.** Its inhibition is 2.65%.

**Q.** With `COc1cccc(-n2ncc3c(N/N=C/c4ccc(S(C)(=O)=O)cc4)ncnc32)c1` as the compound, how does the inhibition read?
**A.** Its inhibition is 4.95%.

**Q.** How did the inhibition turn out when `NC(=O)c1sc(-n2cnc3ccccc32)cc1OCc1ccccc1Br` was run?
**A.** Its inhibition is -2.72%.

**Q.** With `CS(=O)(=O)Nc1cccc(-c2ccc3c(NC(=O)C4CC4)n[nH]c3c2)c1` as the compound, how does the inhibition read?
**A.** Its inhibition is 1.35%.

**Q.** `COc1cccc(-n2ncc3c(N/N=C/c4ccc(C)cc4)ncnc32)c1` was tested. Which inhibition did it give?
**A.** Its inhibition is -2.37%.

**Q.** With `NS(=O)(=O)c1cccc(Nc2cc(-c3ccc(F)cc3)n[nH]2)c1` as the compound, how does the inhibition read?
**A.** The inhibition was -0.24%.

**Q.** With `COC(=O)c1ccc2c(c1)C(=Cc1cc(Br)c(O)c(Br)c1)C(=O)N2` as the compound, how does the inhibition read?
**A.** Its inhibition is 30.9%.

**Q.** For `CCS(=O)(=O)c1ccc(OC)c(Nc2nccc(N(C)c3ccc4c(C)n[nH]c4c3)n2)c1`, which inhibition is on record?
**A.** Its inhibition is 11.4%.

**Q.** With `O=S(=O)(CCOCc1ccc(-c2ccc3ncnc(Nc4ccc(OCc5cccc(F)c5)c(Cl)c4)c3c2)o1)c1ccccc1` as the compound, how does the inhibition read?
**A.** The inhibition was -1.31%.

**Q.** How did the inhibition turn out when `Cc1cc(-c2ccccn2)cc(C)c1/C=C/c1cncc(-c2nn[nH]n2)c1` was run?
**A.** Its inhibition is -2.18%.

**Q.** With `CN(C)C(=O)O[C@@H]1CN[C@@H](C#Cc2cc3ncnc(Nc4ccc(OCc5cccc(F)c5)c(Cl)c4)c3s2)C1` as the compound, how does the inhibition read?
**A.** The inhibition was -1.8%.

**Q.** For `Oc1cccc(-c2nc(-c3ccccc3)[nH]c2-c2ccncc2)c1`, which inhibition is on record?
**A.** Its inhibition is 3.43%.

**Q.** With `CN1CCN(C(=O)c2ccc(NC(=O)Nc3ccc(N(C)c4ccnc(Nc5ccc(CS(C)(=O)=O)cc5)n4)cc3)cc2)CC1` as the compound, how does the inhibition read?
**A.** The inhibition was 0.11%.

**Q.** Which inhibition does the source give for `COc1cc(/C=N/Nc2ncnc3c2cnn3C(C)C)ccc1O` here?
**A.** Its inhibition is 1.16%.

**Q.** `FC(F)(F)c1ccc(-c2nn3ncccc3c2-c2ccnc(Nc3ccc4c(c3)OCCO4)n2)cc1` was tested. Which inhibition did it give?
**A.** The inhibition was 8.49%.

**Q.** For `Nc1nccc(-c2c(-c3ccc(F)cc3)ncn2CCCN2CCOCC2)n1`, which inhibition is on record?
**A.** Its inhibition is -1.41%.

**Q.** How did the inhibition turn out when `Cc1ccc(C(=O)NC2CC2)cc1-c1ccc2[nH]ncc2c1` was run?
**A.** Its inhibition is -1.77%.

**Q.** Which inhibition does the source give for `COc1cc2ncn(-c3cc(OCc4ccccc4S(C)(=O)=O)c(C#N)s3)c2cc1OC` here?
**A.** Its inhibition is 2.07%.

**Q.** Which inhibition does the source give for `COc1ccc2ncnc(Nc3ccc(OCc4ccccc4)cc3)c2c1` here?
**A.** The inhibition was -1.19%.

**Q.** With `COC(=O)Nc1nc2cc(Oc3ccc(NC(=O)Nc4cccc(Br)c4)cc3)ccc2[nH]1` as the compound, how does the inhibition read?
**A.** Its inhibition is 2.26%.

**Q.** `Cc1ccc2c(-c3ccnc(Nc4cccc(C(F)(F)F)c4)n3)c(-c3ccccc3)nn2n1` was tested. Which inhibition did it give?
**A.** The inhibition was 1.71%.

**Q.** For `COc1cc2ncnc(Nc3ccc(C)c(O)c3)c2cc1OC`, which inhibition is on record?
**A.** Its inhibition is 2.71%.
